According to PubChem BioAssay AID1159580 (chemical genetic matrix, 2015):
The campaign covered roughly 5,500 compounds. About 2,000 (36%) were called active. Not shown: some 18% with an inconclusive outcome. Rule as the data show it: active = normalized growth mostly below about 0.91 (no sharp cut-off); inconclusive = no clear call, values can overlap the other calls; inactive = mostly above about 0.92. The list shows a part of the results.

Assay: chemical genetic growth profiling, strain panel (AID 1159580);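 also: tested at 20 µM; growth read once vehicle control cultures reached saturation at 30 °C; 1 = growth at the plate median or of vehicle wells; lower values mean less growth of the strain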
Conditions: S. cerevisiae deletion strains, growth OD
[1] = locus YDL101C, strain DUN1, stronger effect = lower value
[2] = locus YHR030C, strain SLT2, stronger effect = lower value

Measured: normalized growth

CCOC(=O)COc1ccc2c(c1)OC(C)(C)CC2=O
inactive: locus YAL013W, strain DEP1, stronger effect = lower value 0.998 | locus YBR229C, strain ROT2, stronger effect = lower value 0.994 | locus YCL061C, strain MRC1, stronger effect = lower value 0.964 | [1] 0.993 | locus YDL134C, strain PPH21, stronger effect = lower value 1.01 | locus YDR150W, strain NUM1, stronger effect = lower value 0.872 | locus YEL061C, strain CIN8, stronger effect = lower value 1.01 | locus YGR078C, strain PAC10, stronger effect = lower value 1 | locus YGR229C, strain SMI1, stronger effect = lower value 1.01 | [2] 0.947 | locus YHR087W, strain rtc3, stronger effect = lower value 0.976 | locus YJR043C, strain POL32, stronger effect = lower value 0.994 | locus YJR075W, strain HOC1, stronger effect = lower value 0.974 | locus YLR039C, strain RIC1, stronger effect = lower value 1.05 | locus YLR058C, strain SHM2 (second series), stronger effect = lower value 1 | locus YLR085C, strain ARP6, stronger effect = lower value 0.965 | locus YLR262C, strain YPT6, stronger effect = lower value 1.02 | locus YML094W, strain GIM5, stronger effect = lower value 1.02 | locus YMR219W, strain ESC1, stronger effect = lower value 0.988 | locus YMR263W, strain SAP30, stronger effect = lower value 1.01 | locus YMR307W, strain GAS1, stronger effect = lower value 0.986 | locus YNL128W, strain TEP1, stronger effect = lower value 1.01 | locus YNL153C, strain GIM3, stronger effect = lower value 0.966 | locus YNL298W, strain CLA4 (second series), stronger effect = lower value 1.01 | locus YNL322C, strain KRE1, stronger effect = lower value 1 | locus YNR030W, strain Alg12, stronger effect = lower value 1 | locus YPL055C, strain LGE1, stronger effect = lower value 0.849 | locus YPL241C, strain CIN2, stronger effect = lower value 0.953 | locus YPR135W, strain CTF4, stronger effect = lower value 1.03

Cc1oc2c(F)c(F)c(F)c(F)c2c1C(=O)ONC(N)c1ccc(OS(=O)(=O)N(C)C)cc1 (stereo not given)
inactive: locus YAR019C, strain CDC15, stronger effect = lower value 0.958 | locus YBL105C, strain PKC1, stronger effect = lower value 0.963 | locus YBR135W, strain CKS1, stronger effect = lower value 0.971 | locus YBR136W, strain MEC1, stronger effect = lower value 0.958 | locus YBR160W, strain CDC28, stronger effect = lower value 0.976 | locus YDL017W, strain CDC7, stronger effect = lower value 0.973 | locus YDL028C, strain MPS1, stronger effect = lower value 0.959 | [1] 0.985 | locus YDL108W, strain KIN28, stronger effect = lower value 0.978 | locus YDL132W, strain cdc53, stronger effect = lower value 0.982 | locus YDL214C, strain PRR2, stronger effect = lower value 0.969 | locus YDR052C, strain DBF4, stronger effect = lower value 0.971 | locus YDR054C, strain cdc34, stronger effect = lower value 0.976 | locus YDR226W, strain ADK1, stronger effect = lower value 0.969 | locus YDR477W, strain SNF1, stronger effect = lower value 0.946 | locus YER123W, strain YCK3, stronger effect = lower value 0.926 | locus YER133W, strain GLC7, stronger effect = lower value 0.958 | locus YFL009W, strain cdc4, stronger effect = lower value 0.962 | locus YFL029C, strain CAK1, stronger effect = lower value 0.958 | locus YFR003C, strain YPI1, stronger effect = lower value 0.968 | locus YFR019W, strain FAB1, stronger effect = lower value 0.937 | locus YFR028C, strain CDC14, stronger effect = lower value 0.963 | locus YGR040W, strain KSS1, stronger effect = lower value 0.949 | locus YGR052W, strain FMP48, stronger effect = lower value 1.03 | locus YGR092W, strain DBF2, stronger effect = lower value 0.989 | [2] 0.937 | locus YHR079C, strain IRE1, stronger effect = lower value 0.981 | locus YHR082C, strain KSP1, stronger effect = lower value 1.02 | locus YHR205W, strain SCH9, stronger effect = lower value 0.926 | locus YIL147C, strain SLN1, stronger effect = lower value 0.96 | locus YJL095W, strain BCK1, stronger effect = lower value 0.983 | locus YJL128C, strain PBS2, stronger effect = lower value 0.972 | locus YJL157C, strain FAR1, stronger effect = lower value 0.963 | locus YJR016C, strain ILV3, stronger effect = lower value 0.972 | locus YJR066W, strain TOR1 (second series), stronger effect = lower value 0.918 | locus YJR066W, strain TOR1, stronger effect = lower value 0.985 | locus YKL048C, strain ELM1, stronger effect = lower value 0.981 | locus YKL067W, strain YNK1, stronger effect = lower value 0.975 | locus YKL101W, strain HSL1, stronger effect = lower value 0.966 | locus YKL193C, strain SDS22, stronger effect = lower value 0.969 | locus YKL203C, strain TOR2, stronger effect = lower value 0.99 | locus YLR113W, strain HOG1, stronger effect = lower value 0.966 | locus YLR133W, strain CKI1, stronger effect = lower value 0.96 | locus YLR403W, strain SFP1, stronger effect = lower value 0.921 | locus YML070W, strain DAK1, stronger effect = lower value 0.955 | locus YMR001C, strain CDC5, stronger effect = lower value 0.963 | locus YMR205C, strain PFK2 (second series), stronger effect = lower value 0.975 | locus YMR277W, strain FCP1, stronger effect = lower value 0.964 | locus YNL006W, strain LST8, stronger effect = lower value 0.97 | locus YNL020C, strain ARK1, stronger effect = lower value 0.982 | locus YNL161W, strain CBK1, stronger effect = lower value 0.971 | locus YNL183C, strain NPR1, stronger effect = lower value 0.964 | locus YNL207W, strain RIO2, stronger effect = lower value 0.967 | locus YNL222W, strain SSU72, stronger effect = lower value 0.976 | locus YNL307C, strain MCK1 (second series), stronger effect = lower value 0.952 | locus YOL078W, strain AVO1, stronger effect = lower value 0.963 | locus YOL136C, strain PFK27, stronger effect = lower value 0.952 | locus YOR061W, strain CKA2, stronger effect = lower value 0.951 | locus YOR119C, strain RIO1, stronger effect = lower value 0.97 | locus YOR231W, strain MKK1, stronger effect = lower value 0.986 | locus YOR329C, strain SCD5, stronger effect = lower value 0.972 | locus YPL031C, strain PHO85, stronger effect = lower value 0.94 | locus YPL153C, strain RAD53, stronger effect = lower value 0.946 | locus YPL204W, strain HRR25, stronger effect = lower value 0.963 | locus YPL209C, strain IPL1, stronger effect = lower value 0.974 | locus YPL256C, strain CLN2, stronger effect = lower value 0.959 | locus YPR025C, strain CCL1, stronger effect = lower value 0.968 | locus YPR106W, strain ISR1, stronger effect = lower value 0.986 | locus YPR111W, strain DBF20, stronger effect = lower value 0.98 | strain NNK1, stronger effect = lower value 0.993 | strain TSCII, stronger effect = lower value 0.967
